High-throughput results (PubChem BioAssay)
The list is not random: actives were taken first. Their share in the collection is about 1.2%.
gsp ag – gsp mutant agonism; gsp mutant cells, cAMP HTRF, 30 min; Potency, µM (doses to about 76.9 µM), without a hit: top-dose activation (cAMP increase), hits mostly activators; 0.13% of 340,000 active; AID 624287; active = well fitted activation curve with a large enough effect; inconclusive = small, poorly fitted or top-dose-only effect, or another doubt; inactive = no such curve, though single readings can be large or run the other way; cell line not stated here;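 note: phosphodiesterase inhibitor Ro 20-1724 added with compounds to block cAMP breakdown; potency is the fitted concentration of half-maximal effect; nearly all actives have a fitted effect of over 60% in size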
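Cells in DMEM/10% FBS with G418 were pretreated with compounds in DMSO plus […] (300 uM stock) for 30 min at 37C. cAMP was measured by HTRF (cAMP-d2 plus anti-cAMP antibody-K) after 30 min at room temperature.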
MmCpn inh – M. maripaludis TRiC chaperonin inhibition; 0.031% of 330,000 active; purified Mm-Cpn ATPase, ADP Transcreener TR-FRET; Potency, µM (highest dose often 76.9 µM), for inactives: top-dose activity, negative = inhibition, most hits filed as inhibitors; note: potency is the fitted concentration of half-maximal effect; % is set by controls: 0 for no effect and ±100 for the full control effect; nearly all actives have a fitted effect of over 80% in size
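Purified archaeal chaperonin (25 nM final) was preincubated with compound for 10 min at 37°C, then ATP (10 uM final) was added for 30 min at 37°C in Tris pH 7.4/KCl/MgCl2/DTT buffer. ADP was quantified by HTRF Transcreener TR-FRET.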
RXFP1 ag – agonists of human relaxin receptor RXFP1; Q9HBX9; HEK293T-RXFP1 cAMP TR-FRET, 30 min; response scale: percent of porcine relaxin response, buffer zero; Potency, µM (titrated, usually from 57.5 µM), for the others: at the top dose activation, actives largely listed as activators; 0.3% of 370,000 active; AID 2676; note: potency is the fitted concentration of half-maximal effect; % is set by controls: 0 for no effect and ±100 for the full control effect; nearly all actives have a fitted effect of over 60% in size
Target sequence (Q9HBX9 whole entry, looked up): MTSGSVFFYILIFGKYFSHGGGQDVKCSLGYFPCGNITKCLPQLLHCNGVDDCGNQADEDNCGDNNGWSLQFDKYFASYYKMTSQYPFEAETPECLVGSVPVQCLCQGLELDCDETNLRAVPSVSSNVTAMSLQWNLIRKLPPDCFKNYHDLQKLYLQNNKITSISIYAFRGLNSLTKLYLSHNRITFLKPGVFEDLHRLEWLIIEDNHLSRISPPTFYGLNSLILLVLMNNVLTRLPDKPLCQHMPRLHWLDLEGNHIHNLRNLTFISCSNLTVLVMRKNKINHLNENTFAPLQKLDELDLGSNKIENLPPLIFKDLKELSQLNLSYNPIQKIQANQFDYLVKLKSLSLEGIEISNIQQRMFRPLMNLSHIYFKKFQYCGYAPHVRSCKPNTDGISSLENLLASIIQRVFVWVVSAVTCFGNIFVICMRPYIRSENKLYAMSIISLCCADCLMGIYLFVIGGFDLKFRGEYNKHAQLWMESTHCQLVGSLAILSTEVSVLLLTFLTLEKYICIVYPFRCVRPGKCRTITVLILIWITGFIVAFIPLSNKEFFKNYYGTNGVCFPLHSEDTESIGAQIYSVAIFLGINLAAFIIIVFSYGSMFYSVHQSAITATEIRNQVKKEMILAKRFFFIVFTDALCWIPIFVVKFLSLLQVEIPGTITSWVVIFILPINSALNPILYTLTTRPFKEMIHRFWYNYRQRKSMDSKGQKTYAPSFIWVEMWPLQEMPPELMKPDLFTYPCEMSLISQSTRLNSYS
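Agonist response is measured as cAMP accumulation in an RXFP1-transfected HEK293T line under PDE4 inhibition. Values are scaled between buffer-only and 29 nM porcine relaxin, and EC50s come from standard Hill equation fits.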
gsp antagonist – gsp mutant antagonism. 0.4% of 340,000 active. Potency, µM (titrated, usually from 76.9 µM), for the others: at the highest dose activity change, negative = inhibition, actives largely listed as inhibitors. AID 624288. gsp-mutant cells, cAMP HTRF, 30 min; calls by dose curve; cell line not stated here;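 note: intracellular cAMP measured with PDE inhibitor Ro 20-1724 present during compound exposure; potency is the fitted concentration of half-maximal effect; % is set by controls: 0 for no effect and ±100 for the full control effect; nearly all actives have a fitted effect of over 65% in size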
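HTRF cAMP read-out (cAMP-d2 plus anti-cAMP antibody-K in lysis buffer, 30 min RT). Before lysis, cells are exposed to compounds with […] for 30 min at 37C in DPBS containing Ca/Mg, BSA and Tween 20.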
CCT chaperon mod – modulators of cytosolic chaperonin (CCT/TRiC) activity; purified chaperonin ATPase assay, HTRF ADP detection, 30 min; activity change, % (concentration not given with the values), hits read low; 0.3% of 360,000 active; in the data active = activity change below about -30%; note: % is set by controls: 0 for no effect and ±100 for the full control effect
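Nucleotide hydrolysis assay: TRiC at 20–40 nM final (set by batch activity) with 10 uM ATP, 30 min at 37 °C, in presence of 76 uM compound. Detection by competitive ADP HTRF, 30 min ambient.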
RXFP1 antag – blocks the human relaxin receptor RXFP1; activity change, negative = inhibition, % at 57.5 µM; 0.59% of 350,000 active; AID 1259400; HEK293-RXFP1, relaxin-stimulated cAMP HTRF, 30 min; stronger effect = lower value; Q9HBX9;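 active = activity change of -60% or lower, but not beyond a set lower limit; inconclusive = change between -60% and -40%, or beyond the set limit; inactive = change above -40%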; note: % is set by controls: 0 for no effect and ±100 for the full control effect
* = called active by the depositor; ? = inconclusive; / = not tested or not shown; [ ] = dose if it differs, or a comment. Unless noted, calls come from the whole dose curve; as a rule, active = well fitted curve in the direction sought with a large enough effect; inconclusive = small, poorly fitted or top-dose-only effect, or another doubt; inactive = no such curve, though single readings can be large; an effect the other way counts as inactive or inconclusive.

SMILES	gsp ag	MmCpn inh	RXFP1 ag	gsp antagonist	CCT chaperon mod	RXFP1 antag
COc1ccc(-c2ccc3c(c2)S(=O)(=O)c2cccc(C(=O)N4CCN(c5ccccn5)CC4)c2C3=O)cc1OC	?	/	/	/	-31.9*	7.3
COc1ccc(-n2nnnc2C2CCN(S(=O)(=O)c3ccc(NC(C)=O)cc3)CC2)cc1	/	/	-3.0%	/	/	-12.8
CC(=O)Nc1ccc(NC(=O)C(C)OC(=O)CCCN=C2NS(=O)(=O)c3ccccc32)cc1 (stereo not given)	-49.8%	0.0%	-0.5%	6.4%	-1.8	-0.4
CCC(=O)N1CCc2cc(S(=O)(=O)CCC(=O)NC3CCCCC3)ccc21	1.2%	2.5%	0.4%	-3.4%	-75.1*	?
CC1(C)CC(=O)C2=C(C1)NC1=C(C(=O)c3ccccc31)C2c1ccccc1 (stereo not given)	?	-3.2%	3.6%	-22.3%	-1.9	/
O=C(Nc1ccc(Cl)cc1)Nc1ccc(Cl)c(C(F)(F)F)c1	/	/	/	/	/	-92.5*
CC(NCC(O)COCCC12CC3CC(CC(C3)C1)C2)c1ccccc1 (stereo not given)	?	-1.2%	0.8%	0.8%	-1.9	-62.2*
COCCCN1C(=O)C(O)=C(C(=O)c2ccc(C)o2)C1c1cccc(Br)c1 (stereo not given)	12.6µM*	-1.8%	?	10.7%	2.1	21.7
Cc1ccc(NC(=O)c2nc(S(=O)(=O)Cc3ccc(F)cc3)ncc2Cl)cc1C	/	/	2.0%	/	/	?
CCCN1CCN(C(=O)c2cc3c(s2)-c2ccccc2OC3)CC1	20.5%	-17.1%	17.8µM*	11.8%	0.8	/
O=C(N/N=C/c1cc(Cl)c(O)c(Cl)c1)c1cc2c(ccc3ccccc32)o1	?	-15.8%	0.1%	31.6µM*	-7.2	-81.3*
Cc1[nH]c2ccccc2c1C(=O)COC(=O)c1nccnc1N	31.1%	0.8%	0.5%	-9.6%	-1.6	-66.3*
COc1cc(/C=C(\C#N)C(=O)Nc2cccc(C(=O)O)c2)ccc1OCc1ccc(F)cc1	?	0.8%	0.4%	-36.0%	0.0	-11.7
Cc1ccn2c(=O)nc(SCC(=O)OCc3ccccc3)nc2c1	-8.2%[15.4 µM]	?	6.6%	-9.6%	-3.5	-17.8
Cc1noc(/C=C/c2ccco2)c1S(=O)(=O)N1CCC(C(=O)Nc2ccc(F)c(Cl)c2)CC1	/	/	2.5%	/	/	-9.2
COc1ccc(OC)c(-n2nnnc2SCC(=O)Nc2ccc3c(c2)OCCO3)c1	11.2µM*	-1.9%	15.0%	15.3%	-5.6	-6.9
CC(C)C(=O)Nc1cccc(C2CN3CCSC3=N2)c1 (stereo not given)	/	/	/	/	/	10.3
CCc1cccc(NCc2ccccc2-c2nnc(-c3ccccc3Cl)o2)c1	/	/	28.8%	/	/	2.2
N#CC(C#N)=C1C=CC=CN1/C(=C\c1ccccc1)C(=O)c1cccs1	-38.6%	-11.7%	0.5%	-3.5%	-1.9	0.0
O=C(Cn1ncc2c3ccccc3n(Cc3ccccc3)c2c1=O)NCCN1CCOCC1	-2.3%	1.0%	0.1%	3.0%	-34.1*	?
Cc1nn(CCc2nn[nH]n2)c2nc(-c3ccc(Br)cc3)cc(C(F)(F)F)c12	64.8%[15.4 µM]	-5.7%	14.1µM*	-2.0%	0.2	3.3
CCc1noc(C)c1C(=O)OCC(=O)Nc1nc(-c2ccc(F)c(F)c2)cs1	8.4%	-28.8%	-0.4%	39.8µM*	1.2	-13.5
CCN(C(=O)Cn1c(C(=O)OC)cc2oc3ccccc3c21)c1cccc(C)c1	/	/	-0.1%	/	/	-27.5
COc1ccccc1C(=O)COC(=O)Cn1[nH]c(=O)c2ccccc2c1=O	-3.4%[15.4 µM]	1.3%	12.9%	-19.0%	-30.8*	-11.1
O=C(N/N=C/c1cc(Br)c(Br)o1)c1cc2ccccc2o1	?	-4.8%	2.7%	-17.6%	-0.2	-63.3*
SMILES	gsp ag	MmCpn inh	RXFP1 ag	gsp antagonist	CCT chaperon mod	RXFP1 antag
CCOC(=O)c1ccc(N/C=C\C(=O)c2cccc(OC)c2)cc1	?	0.7%	0.2%	6.6%	-0.1	/
Cc1nc(-c2cccc(-c3noc(C)n3)c2)no1	26.9%	2.2%	-0.5%	-0.8%	-43.7*	-8.3
Cc1ccccc1NC(=O)C1CCN(S(=O)(=O)c2ccccc2)CC1	/	/	-1.3%	/	/	7.1
O=C(CSc1nnc(CNC(=O)c2ccco2)o1)Nc1ccc(OC(F)(F)F)cc1	-0.6%	-1.5%	1.6%	0.8%	-47.3*	-109.7*
COc1ccc(NC(=O)Nc2cccc(NC(C)=O)c2)c(OC)c1	-0.9%[15.4 µM]	0.8%	-0.6%	3.8%	-43.0*	-28.6
COc1ccc(-c2cc3nc(-c4ccccc4)cc(N4CCCC(O)C4)n3n2)cc1 (stereo not given)	?	1.4%	14.6%	35.5µM*	0.5	-2.8
COc1cccc(NC(=O)C(=O)NCC(c2ccc3c(c2)OCO3)N2CCOCC2)c1 (stereo not given)	/	/	-0.9%	/	/	-9.5
CCOC(=O)CSc1nc(C(C)C)nc2sc(C)c(C)c12	7.0%[15.4 µM]	-5.2%	0.1%	-10.1%	-0.3	-60.5*
Cc1ccc(SCc2c(C(=O)N/N=C/c3ccoc3)nnn2-c2nonc2N)cc1	-18.4%	0.7%	-0.5%	31.6µM*	0.4	4.0
COc1ccc(NC(=O)c2ccc3c(=O)n(-c4ccc(OC)cc4OC)c(=S)[nH]c3c2)cc1	31.7%[15.4 µM]	-2.7%	0.6%	-90.3%	0.0	-12.6
CCc1ccccc1NC(=O)CSc1ncc(S(=O)(=O)c2ccccc2)c(N)n1	/	/	2.8%	/	/	/
C=CC(=O)Nc1cc2c(Nc3ccc(F)c(Cl)c3)ncnc2cc1OCCCN1CCOCC1	/	/	/	/	/	-9.9
O=C(O)Cc1ccccc1Oc1ccc(Cl)cc1Cl	/	/	/	/	/	-8.6
Cc1ccc(C)c(N2CCN(CCCNC(=O)C3COc4ccccc4C3)CC2)c1 (stereo not given)	/	/	-2.4%	/	/	-20.2
CC(=O)SCC(CC(=O)c1ccc(C)cc1)C(=O)O (stereo not given)	/	/	/	/	/	-26.4
CCC(=O)NC(c1ccc(Cl)cc1Cl)c1ccc2cccnc2c1O (stereo not given)	10.0%	1.4%	0.5%	-9.1%	2.2	-97.7*
CCOC(=O)Cn1c(=O)oc2cc(S(=O)(=O)N3CCN(c4cc(C)ccc4C)CC3)ccc21	/	/	-0.5%	/	/	?
Cc1cc(=S)c2cccc(C)c2[nH]1	32.4%[15.4 µM]	-10.8%	22.4µM*	5.1%	-4.2	19.6
COCCNC(=O)/C(C#N)=C/c1c(N2CCCCCC2)nc2c(C)cccn2c1=O	-9.7%[15.4 µM]	-0.6%	27.4%	3.2%	-2.3	0.6
C=C1/C(=C\C=C2/CCC[C@]3(C)[C@@H]([C@H](C)CCCC(C)(C)O)CC[C@@H]23)C[C@@H](O)C[C@@H]1O	/	0.9%	0.6%	/	/	/
COc1ccc(CNCc2c(C(=O)O)n(Cc3ccc(F)cc3)c3cc(C)ccc23)cc1OC	/	/	3.3%	/	/	/
CCn1c(C)[n+](CC)c2ccc(C(=O)N(C)c3ccccc3)cc21	37.6%	-3.3%	0.6%	4.7%	-32.9*	0.2
